Results as given in PubChem BioAssay (EPA / NIEHS).
Activity calls are given as the source filed them. The calls were made as follows: active = hit-call score of the fitted dose curve at least 0.9, where 1 is the maximum; inactive = score below 0.9.

Test: ATG_Sox_CIS: Attagene CIS-FACTORIAL HepG2 Assay for human SRY-box transcription factor (SOX) (AID 2282960)
Details: HepG2 Attagene cis-factorial SOX reporter, mRNA; actives raise or lower the signal
Method: ATG_CIS is a cell-based, multiplexed-readout assay that uses HepG2, a human liver cell line, with measurements taken at 24 hours after chemical dosing in a 24-well plate.ATG_Sox_CIS is one of 52 assay component(s) measured or calculated from the ATG_CIS assay. It is designed to make measurements of mRNA induction, a form of inducible reporter, as detected with fluorescence intensity signals by Reverse transcription polymerase chain reaction (RT-PCR) and Capillary electrophoresis technology.Data from the assay component ATG_Sox_CIS was analyzed into 1 assay endpoint. This assay endpoint, ATG_Sox_CIS, was analyzed with bidirectional fitting relative to DMSO as the negative control and baseline of activity. Using a type of inducible reporter, measures of mRNA for gain or loss-of-signal activity can be used to understand the reporter gene at the transcription factor-level as they relate to the gene SOX1. Furthermore, this assay endpoint can be referred to as a primary readout, because this assay has produced multiple assay endpoints where this one serves a reporter gene function. To generalize the intended target to other relatable targets, this assay endpoint is annotated to the dna binding intended target family, where the subfamily is HMG box protein.
Human liver HepG2 cells are transiently transfected with multiple reporter transcription units (MRTUs) in 6-well plates using FuGene 6 reagent (Roche; 3 ml FuGene/1 mg DNA). The MRTU constructs are regulated by a cis-regulating element (promoter). […] A major difference between the CIS and TRANS system is that in CIS activities of endogenous TFs are measured, whereas the TRANS assay evaluates changes in activities of exogenous, chimeric NR-Gal4 proteins. […] At the end of 24 hour incubation, total RNA was isolated using TriZol reagent (Invitrogen). The isolated RNA is then reverse-transcribed using oligo(dT) primer and Mo-MLV reverse transcriptase (Invitrogen) with DNAse I (Ambion) treatment for 30 min. The one-tenth of the produced cDNA was amplified by PCR using Taq DNA polymerase (Invitrogen) and two reporter sequence-specific primers. The PCR products were fluorescently labeled by primer extension with 6-arboxyfluorescein (6-FAM) 5'-labeled reporter sequence-specific primer (2 min at 95 C, 20 s at 68 C and 10 min at 72 C) and these products were digested with 5U of HpaI (New England Biolabs) for 2h at 37 C. The fragments were purified using Qiaquick PCR columns (Qiagen), analyzed on an ABI 3130xL genetic analyzer (Applied Biosystems) with peak positions identified by using a set of X-rhodamine (ROX)-labeled MapMarker1000 molecular weight standards (BioVentures). The raw capillary electrophoresis data was processed using Attagraph software (Attagene).

Row | SMILES | outcome | AC50
1 | COC(=O)c1ccc2cc(C(=O)OC)ccc2c1 | inactive | 
2 | CC(C)=CCC[C@H](C)CCO | inactive | 
3 | CCC(C)C=O (stereo not given) | inactive | 
4 | CCCCC(CC)COC(=O)c1ccccc1 (stereo not given) | inactive | 
5 | CCCc1ccc(OC)cc1 | inactive | 
6 | O=C1C=CC(=O)O1 | inactive | 
7 | CCCCC(CC)COCC1CO1 (stereo not given) | inactive | 
8 | CC(CC=O)c1ccccc1 (stereo not given) | inactive | 
9 | CCOC(=O)c1ccc(N(C)C)cc1 | inactive | 
10 | O=C1c2ccccc2C(=O)C1c1nc2ccccc2c(Br)c1O | inactive | 
11 | O=C1OC(=O)c2cc(Oc3ccc4c(c3)C(=O)OC4=O)ccc21 | inactive | 
12 | CCCCCCC(O)CO (stereo not given) | inactive | 
13 | CCCCC(CC)CCC(CC(C)C)OS(=O)(=O)O (stereo not given) | inactive | 
14 | CNC(=S)NN | inactive | 
15 | C=C1[C@H]2CC[C@@H]3[C@H]2C(C)(C)CCC[C@]13C | inactive | 
16 | OC1CCCCCCCCCCC1 | inactive | 
17 | CCOc1nc(F)cc2nc(S(=O)(=O)Nc3c(Cl)cccc3C(=O)OC)nn12 | inactive | 
18 | Cc1cc(=O)n(-c2ccccc2)n1C | inactive | 
19 | Nc1ccc(-c2ccc(F)cc2)cc1 | inactive | 
20 | CNC(=S)N(C)C | inactive | 

Row | SMILES | outcome | AC50
21 | OCCCS | inactive | 
22 | NC(=O)NNC(N)=O | inactive | 
23 | CCCCCCCCCCCCCCCC[N+](C)(C)CC | inactive | 
24 | Oc1ccc(Cl)cc1Cc1cc(Cl)ccc1O | inactive | 
25 | O=C(c1ccc(O)cc1)c1ccc(O)cc1O | inactive | 
26 | Cc1ccc(N)c([N+](=O)[O-])c1 | inactive | 
27 | O=[N+]([O-])C1(Br)COCOC1 |  | 51.9 µM (active)
28 | NC(CO)(CO)CO | inactive | 
29 | COC(=O)c1ccccc1OC | inactive | 
30 | CC(C)C1=CC2=CC[C@@H]3[C@](C)(CCC[C@@]3(C)C(=O)O)[C@H]2CC1 |  | 169 µM (active)
31 | CC(=O)Nc1nnc(S(N)(=O)=O)s1 | inactive | 
32 | N#CCc1ccc(Cl)cc1Cl | inactive | 
33 | O=S(=O)(O)CC(O)CCl (stereo not given) | inactive | 
34 | CC(=O)OCc1ccco1 | inactive | 
35 | CC1=NC(C)OC1C (stereo not given) | inactive | 
36 | CC(C)C(=O)C(C)C |  | 19.5 µM (active)
37 | CC1(C)O[C@@H]2C[C@H]3[C@@H]4C[C@H](F)C5=CC(=O)CC[C@]5(C)[C@H]4[C@@H](O)C[C@]3(C)[C@]2(C(=O)CO)O1 | inactive | 
38 | C=CCOCC(O)CCl (stereo not given) | inactive | 
39 | CCN(CC#N)c1cccc(C)c1 | inactive | 
40 | CCO[Si](CCCN=C=O)(OCC)OCC | inactive | 
